Screening data (PubChem BioAssay)
Shiga inhibitor: blocks Shiga toxin action in Vero cells. Vero cells, Shiga toxin protein synthesis inhibition reporter. inhibition, % at 38.7 µM. actives 9.2% (n = 290,000). AID 2315; in the data active means inhibition mostly above about 28%, no sharp cut-off; inactive means mostly below about 43%; further: 0% is about no effect
FBPA Giardia inh: inhibitors of Giardia lamblia fructose-1,6-bisphosphate aldolase; AID 2451; actives 0.71% (n = 290,000); A8B2U2; Potency, µM (top dose mostly 59.6 µM), inactives show at the top dose activity, negative = inhibition, hits mostly inhibitors; purified Giardia FBPA; further: potency means the concentration at half of the fitted maximal effect; on the % scale 0 is the no-effect control and ±100 the full control effect; nearly all actives have a fitted effect of over 55% in size
Target sequence (A8B2U2 whole entry, looked up): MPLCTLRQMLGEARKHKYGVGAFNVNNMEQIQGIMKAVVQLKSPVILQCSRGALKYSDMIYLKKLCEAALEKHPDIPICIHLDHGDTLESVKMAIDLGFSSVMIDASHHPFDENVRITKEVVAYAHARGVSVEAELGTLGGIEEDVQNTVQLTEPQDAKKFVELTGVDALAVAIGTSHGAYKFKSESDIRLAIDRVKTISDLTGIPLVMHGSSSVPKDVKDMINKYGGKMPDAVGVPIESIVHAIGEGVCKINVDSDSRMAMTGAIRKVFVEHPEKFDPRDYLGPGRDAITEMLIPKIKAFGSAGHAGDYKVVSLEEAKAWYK
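Giardia FBPA (40 nM reagent) was preincubated 10 min at RT with compound (up to 57.5 uM final), then substrate plus GAPDH/TPI/NAD/arsenate coupling system with diaphorase/resazurin was added; resorufin fluorescence (525/598 nm) was read after 20 min.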
Tb PYK inh: inhibitors of Trypanosoma brucei pyruvate kinase | Q57TT1 | TbPYK enzyme, Kinase-Glo Plus ATP luminescence, 45 min | Potency, µM (titrated, usually from 76.8 µM), without a hit: at the highest dose activity, negative = inhibition, hits mostly inhibitors | actives 0.12% (n = 410,000) | AID 624173; further: potency means the concentration at half of the fitted maximal effect; on the % scale 0 is the no-effect control and ±100 the full control effect; nearly all actives have a fitted effect of over 50% in size
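Enzyme and substrate buffer are dispensed first and compound is pin-transferred. ADP at 130 uM final then starts the reaction, which runs 45 min at room temperature. Detection reagent is added for 10 min before luminescence is imaged.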
Cycloheximide cs: affects cycloheximide protein synthesis inhibition readout, counter-screen; cell reporter, cycloheximide protein synthesis inhibition counterscreen; max response, %; actives 12% (n = 300,000); AID 2314; in the data active means max response mostly above about 13%, no sharp cut-off; inactive means mostly below about 14%; further: read at 38.3 µM for the half of the compounds with a filed dose; 0% is about no effect
LmPK inhibitor: inhibitors of Leishmania mexicana pyruvate kinase; Q27686; purified LmPK, Kinase-Glo ATP luminescence, 1 h; Potency, µM (series often up to 57.5 µM), without a hit: at the top dose activity change, negative = inhibition, usual class: inhibitors; actives 0.37% (n = 290,000); AID 1721; further: potency means the concentration at half of the fitted maximal effect; on the % scale 0 is the no-effect control and ±100 the full control effect
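0.1 nM LmPK, 0.5 mM PEP, 0.1 mM ADP; 50 mM imidazole pH 7.2, 7 mM MgCl2, 50 mM KCl; 1 h RT. Kinase-Glo luminescence readout, normalized to no-enzyme (full inhibition) and uninhibited wells.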
RE007 growth inh: less growth of the S. pombe RE007 Vpr strain. S. pombe RE007 Vpr strain, BacTiter-Glo ATP luminescence, 24 h. Potency, µM (highest dose often 92.2 µM), without a hit: at the highest dose activity change, negative = less growth, usual class: inhibitors. actives 0.21% (n = 360,000). AID 651644; active means well fitted falling curve with a large enough effect; inconclusive means small, poorly fitted or top-dose-only effect; inactive means no such curve, though single readings can be large or run the other way; further: potency means the concentration at half of the fitted maximal effect; on the % scale 0 is the no-effect control and ±100 the full control effect; nearly all actives have a fitted effect of over 50% in size
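Fission yeast strain RE007, carrying one chromosomally integrated HIV-1 vpr copy, was seeded at OD 0.01 in PMG+AL medium with 23 nL pinned compound. After 24 h at 30 °C and 99% humidity, viability was read by BacTiter-Glo luminescence.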
The depositor's hits bear a star; ? = inconclusive; nt = not tested or not shown; + = active, no number; [ ] = remark or other dose. The sample as a whole holds a higher share of hits than the screen did. Unless noted, the call rests on the fitted dose curve; in most records, active means well fitted curve in the direction sought with a large enough effect; inconclusive means small, poorly fitted or top-dose-only effect, or another doubt; inactive means no such curve, though single readings can be large; an effect the other way counts as inactive or inconclusive.

SMILES	Shiga inhibitor	FBPA Giardia inh	Tb PYK inh	Cycloheximide cs	LmPK inhibitor	RE007 growth inh
O=C(N/N=C/c1ccoc1)c1cccc(OC(F)(F)C(F)F)c1	nt	nt	0.3%	nt	nt	25.0%
O=C(O)c1ccc(/C=N/N2CCN(Cc3ccc(Cl)cc3)CC2)cc1	3.4	12.5%	-9.6%	-3.3	-0.4%	6.9%
Clc1ccc(/C=N/N2CCN(Cc3ccccc3)CC2)cc1	29.3	7.9%	-2.0%	17.1*	-0.1%	-23.3%
CC(=O)N1CCCC(C(=O)c2ccc(Oc3ccccc3)cc2)C1 (configuration not stated)	57.3*	-9.2%	-2.9%	33.7*	-2.1%	6.7%
COC(=O)Cn1cnc2c(cnn2-c2ccccc2)c1=O	22.3	5.6%	-0.6%	15.7*	-2.2%	4.5%
CCCCOc1ccc2ccccc2c1C=O	67.7	-0.4%	-4.8%	31.6*	-0.2%	-29.2%
O=C(Nc1ccccc1F)Oc1cccc(OC(=O)Nc2ccccc2F)c1	100.7*	-4.8%	-9.1%	45.5*	?	-7.3%
COc1ccc(CCNC(=O)CSc2nc(-c3ccc(F)cc3)cc(C(F)(F)F)n2)cc1OC	nt	nt	2.1%	nt	nt	nt
Cc1ccc2c(c1)c1c(c(=O)n(-c3cccc(Cl)c3)c(=O)n1CC(=O)N1CCCC1)n2C	nt	nt	-2.8%	nt	nt	nt
O=C([C@H]1O[C@@H](n2ccc(=O)[nH]c2=O)[C@H](O)[C@@H]1O)N1CCN(c2ccc(Cl)cn2)CC1	nt	nt	1.7%	nt	nt	2.3%
CCOC(=O)N1CCN(C(=O)CSCc2ccccc2C)CC1	59.9*	3.0%	-1.3%	36.7*	-0.2%	0.6%
CCCC(=O)Nc1cc(C)c(NC(=O)c2ccco2)cn1	nt	0.3%	8.0%	9.0	-0.3%	6.7%
Cc1cc(CN2CCCC(C(=O)Nc3ccc(-c4nc5ccccc5[nH]4)cc3)C2)n[nH]1 (configuration not stated)	42.2	-12.9%	12.3%	28.8*	2.1%	-1.6%
Cc1ccc(F)c(NC(=O)c2ccc(Cn3cc(Cl)cn3)cc2)c1	37.4	-2.5%	2.1%	39.5*	-10.5%	17.0%
O=C(c1cn(CCOc2ccc(Cl)cc2)c2ccccc12)C1CCCCC1	nt	nt	0.4%	nt	nt	nt
CC(=O)NC(=C(Cl)Cl)S(=O)(=O)c1ccccc1	65.9*	1.7%	5.4%	36.3*	-0.9%	6.3%
CC(C)c1cc(C(=O)N/N=C/c2ccoc2)cs1	73.7*	nt	-8.9%	41.7*	-4.1%	4.8%
O=C(Nc1ccccc1)C(O)C(O)C(=O)Nc1ccccc1 (configuration not stated)	-13.1	4.2%	-3.0%	-2.1	-0.9%	-4.7%
Fc1ccccc1-c1n[nH]c(=S)n1/N=C/c1c[nH]c2ccccc12	19.5	0.4%	?	-2.2	10µM*	0.9%
Cn1cnc(S(=O)(=O)N2CCCC(C(=O)NCc3ccc(F)cc3)C2)c1 (configuration not stated)	nt	nt	1.6%	nt	nt	nt
O=C(NCCCc1nc2ccccc2n1Cc1cccc(Cl)c1)c1ccco1	nt	nt	0.8%	nt	nt	nt
Cc1ccc(NC(=O)CCc2c(C)nc3c(-c4ccc(F)cc4)c(C)nn3c2C)cc1F	nt	nt	3.1%	nt	nt	nt
N#C/C(=C\c1ccc(OCc2ccc(Cl)cc2Cl)cc1)c1nc2ccccc2[nH]1	nt	nt	7.8%	nt	nt	nt
Cc1nc(C)c(NC(=O)N2CCc3ccccc32)cc1NC(=O)N1CCc2ccccc21	2.9	-11.4%	1.5%	-3.4	2.3%	0.7%
O=C(COc1ccc([N+](=O)[O-])cc1)Nc1cccc2cccnc12	nt	nt	-5.8%	nt	nt	nt
SMILES	Shiga inhibitor	FBPA Giardia inh	Tb PYK inh	Cycloheximide cs	LmPK inhibitor	RE007 growth inh
O=C(CN1CCCCC1)Nc1cccc(Br)c1	20.4	0.4%	4.2%	14.6*	-0.2%	28.8%
Cc1ccn2c(C(=O)c3ccc(Cl)cc3)cnc2c1	90.7*	0.3%	-3.5%	51.5*	-12.7%	-11.6%
N/C(=N\OC(=O)c1ccccc1Cl)c1ccccc1	70.0*	-1.9%	-16.9%	35.1*	14.1µM*	-20.7%
CCOc1cc(/C=C2\SC(=N)N(c3nonc3N)C2=O)ccc1OCCN1CCOCC1	21.8	?	-6.6%	14.1*	-12.6%	-3.8%
CC(C)(C)c1nnc(NC(=O)NS(=O)(=O)c2ccccc2)s1	28.8	-0.1%	4.1%	23.1*	-0.6%	17.4%
CN(C)c1ccc(-c2c(-c3ccc4c(c3)OCO4)noc2-c2ccsc2)cn1	40.1*	-10.2%	-7.6%	28.1*	-6.5%	-16.6%
Cc1ccc(C)c2c1c1ccccc1n2C	41.6	-0.1%	-1.5%	19.7*	1.2%	-11.8%
COC(CNC(=O)c1ccc2c(c1)ncn2C1CCCCCC1)OC	4.0	7.9%	5.9%	-2.6	9.1%	-7.0%
Cc1ccc2nc(Cl)c3nnnn3c2c1	-3.1	10.6%	0.3%	-0.2	-4.0%	25.1µM*
NC(=O)c1c(NC(=O)c2ccc(F)cc2)sc2c1CCC2	45.1*	-6.2%	0.3%	52.8*	-1.1%	-13.0%
CCc1nnc2c(Nc3ccc(N(CC)CC)cc3C)nc3ccccc3n12	nt	nt	7.9%[15.4 µM]	nt	nt	nt
CN(CC(=O)Nc1ccccc1Br)C(=O)c1ccc(COc2ccccc2)cc1	10.6	nt	-10.4%	18.8*	-7.4%	-13.3%
Cc1ccc(CSc2nc3ccccc3c(=O)n2CCCC(=O)NCc2ccco2)cc1	-13.7	1.7%	-5.6%	-0.9	3.8%	-6.3%
CCn1c(C)nc2c(C)[n+](CC(=O)c3ccc(Br)cc3)ccc21	61.2*	0.0%	2.1%	24.6*	-0.2%	?
O=C(COC(=O)Cn1cnc2ccccc2c1=O)NNC(=O)c1ccc(Br)cc1	nt	nt	0.5%	nt	nt	-3.4%
COc1ccc(Cc2ccccc2C(=O)O)cc1	nt	nt	-5.3%	nt	nt	10.2%
Cc1ccc(NC(=O)c2nc3nccc(C)n3n2)c(C)c1	79.9*	11.0%	1.2%	30.4*	-3.6%	-19.8%
COc1ccc(-c2nnc(Nc3ccc(CC(N)=O)cc3)c3ccccc23)cc1	-5.1	-5.0%	-16.4%	-1.3	0.8%	7.4%
CC1CN(C(=O)c2ccc(COc3ccccc3Cl)o2)CC(C)O1 (configuration not stated)	-3.3	2.8%	4.4%	2.0	-1.6%	-24.9%
CCOCCCNC(=O)c1ccc2c(c1)ncn2C1CCCC1	28.6*	-6.1%	2.0%	23.7*	3.7%	3.4%
O=C(NNC1=C(C(=O)C(F)(F)F)CCC1)c1cccc(O)c1	64.3*	0.1%	-1.1%	31.1*	4.1%	26.6%
COC(=O)NC(CC(C)=O)c1ccco1 (configuration not stated)	nt	-0.6%[12.9 µM]	nt	nt	nt	nt
O=c1oc2ccc3ccccc3c2cc1-c1nnc(-c2ccccc2)o1	19.1	1.0%	-0.2%	42.0*	0.5%	3.4%
CC(C)c1ccc(NC(=O)CCn2c(=O)c3cccn3c3ccccc32)cc1	nt	nt	2.6%	nt	nt	nt
CC(C)C(NS(=O)(=O)c1ccc2c(c1)oc(=O)n2C)C(=O)NCCc1ccc(Cl)cc1 (configuration not stated)	nt	nt	0.3%	nt	nt	nt
CC1CN(c2nnc(NC(=O)c3ccccc3)s2)CC(C)O1 (configuration not stated)	62.1*	-5.1%	-2.0%	23.2	-0.7%	3.3%
O=S(=O)(Nc1ccc2c(c1)OCCO2)c1cccc2nsnc12	77.3*	-9.0%	-0.6%	48.6*	5.0%	9.3%
CCOC(=O)C(CC)n1cnc2c(nnn2-c2cccc(OC)c2)c1=O (configuration not stated)	17.6	3.5%	-0.1%	17.0*	3.2%	5.8%
